# In ChEMBL document CHEMBL4513216, “Probing the Open Global Health Chemical Diversity Library for Multistage-Active Starting Points for Next-Generation Antimalarials” (ACS Infect Dis, 2020):
# Hit rate of the full screen: of about 69,000 compounds, about 8,600 (12%) showed an effect of 50% or more. Shown is part of a subset that was picked to be rich in strong results.
# Test system: Plasmodium berghei
# Assay: Screen against P. berghei liver stage (PbLuc), transformed with Luciferase, at 10uM
# Assay type: functional, HepG2
# Settings: tested at 10 uM
row,SMILES,INHIBITION
1,CCc1nc(C)sc1CN1CC[C@@](O)(C2CCOCC2)[C@H](C)C1,-10.9%
2,Cc1nc2c(c(C)c1CC(=O)NCc1ccccc1F)c(=O)[nH]n2C,39.2%
3,CCn1cnnc1CCNCc1c[nH]nc1-c1ccc(F)cc1,-5.94%
4,COc1cc(C2SC(C)=Nc3c2c(=O)[nH]n3C2CCCC2)ccc1O (stereo not drawn),24.7%
5,Cc1cccc(NC(=O)c2cnc(C3CCCNC3)cn2)n1 (stereo not drawn),10.4%
6,CN1CC[C@H]2[C@H](C[C@@H](Cn3cncn3)N2c2nccs2)C1,69.7%
7,CN(C)C(=O)c1cc2ncc(C(=O)NC3CC3)cc2n1C,2.59%
8,Cc1cc(CN2CCN(CC(O)c3ccccc3)CC2)no1 (stereo not drawn),36.4%
9,CNc1cc(C2CCCN(S(=O)(=O)c3cn[nH]c3)C2)ccn1 (stereo not drawn),28%
10,COc1ccc2c(c1)OCC(Cc1cnc(N)c(C)c1)C2 (stereo not drawn),55.9%
11,CC1CN(C)CCN1Cc1cccc(C(=O)NCc2ccco2)c1 (stereo not drawn),-5.9%
12,COCC1CN(Cc2ccncc2)Cc2nnn(CC3CC3)c21 (stereo not drawn),45.1%
13,Cc1ccsc1-c1nnc(C2CCN(Cc3ccc(F)cc3)CC2)o1,68.2%
14,COc1ccccc1CNC(=O)CNCCn1cc(C)cn1,7.27%
15,CC(=O)N(CCc1ccccc1)CC(=O)Nc1ccccc1C#N,45.8%
16,Cn1c(CN2CCOCC2)cc(=O)c(O)c1CN1CCCCC1,30.2%
17,Cc1cccc(CN2CCc3c(CNC(=O)CC#N)nn(C)c3C2)n1,44.2%
18,CCCNc1cc(C(=O)N2CCOCC2)nc(C)n1,34.6%
19,COCCn1c(-c2cccc(OC)c2)cnc1NC(=O)NC1CCCC1,13.5%
20,CN(Cc1cccnc1)[C@@H]1CN(C(=O)c2ccco2)[C@@H]2CCCO[C@H]12,3.17%
21,CC(c1nc(C2CC2)no1)N(C)Cc1ccc(C#N)cc1 (stereo not drawn),-4.4%
22,CSc1nccc(N2CCC3(CCCN(Cc4ccc(F)cc4)C3)C2)n1 (stereo not drawn),85.2%
23,COCCN1CCN(C(=O)C(c2cccc(F)c2)N(C)C)CC1 (stereo not drawn),41.5%

row,SMILES,INHIBITION
1,O=C(CCC1CCCC1)NCCn1nc(C2CCNC2)c2cccnc21 (stereo not drawn),38.7%
2,CCN1CC(Oc2ccc(Cl)cc2)=NC(SCC(=O)c2ccccc2)=N1,55.5%
3,Cc1cc(C(=O)N2CCCC2c2nc(O)cc(C(C)C)n2)on1 (stereo not drawn),51.5%
4,Cc1cnn(CC2CCCN2C(=O)CCc2ccco2)c1 (stereo not drawn),45.9%
5,Cn1cc(CN2CCOC3(CCCN(C(=O)c4ccco4)C3)C2)cn1 (stereo not drawn),8.47%
6,CC(C)NC(=O)N1CCCC2(CCN(c3ccsc3)C2=O)C1 (stereo not drawn),-4.82%
7,O=C1Nc2ccccc2C12CCN(c1nccs1)CC2,-15.9%
8,CCc1ncnc2c1CCN(Cc1nccs1)CC2,-2.41%
9,CCOC(=O)CN1CCC(NC(=O)OC(C)(C)C)CC1,32.3%
10,CC(NC1CCN(CCS(C)(=O)=O)CC1)c1cnn(C(C)C)c1 (stereo not drawn),-5.22%
11,COc1ccccc1CCN(C)C(C)c1nc(-c2cccnc2)no1 (stereo not drawn),68.1%
12,CC(C)N1CCC(NC(=O)c2cn(-c3ccc(F)cc3)nn2)C1 (stereo not drawn),23.7%
13,Cc1ccc(CN2CCC3(CCCN(S(C)(=O)=O)C3)C2)o1 (stereo not drawn),24.9%
14,CC(CNCc1ccc(Br)cc1)Oc1ccccn1 (stereo not drawn),13%
15,O=C1CCSCC(C(=O)NCc2nc(-c3ccccc3)no2)N1 (stereo not drawn),14.3%
16,CCCNC(=O)c1cc2c([nH]c1=O)CC(c1cccs1)CC2=O (stereo not drawn),41.8%
17,Cc1cc(C)n(Cc2ccc(C(=O)N3CCOCC3(C)C)cc2)n1,27.9%
18,c1ncc2c(n1)CN(Cc1nc(-c3ccoc3)no1)CC2,-21.87%
19,Cc1nn(C)c(Cl)c1C1CCCN1C(=O)c1ccnc(N(C)C)c1 (stereo not drawn),-65.3%
20,Cc1nnc(NC(=O)c2c3c(nn2C2CCS(=O)(=O)C2)CCC3)s1 (stereo not drawn),-90.8%
21,CC(C(=O)Nc1sccc1C(N)=O)N(C)CCOc1ccccc1 (stereo not drawn),94%
22,O=C(NS(=O)(=O)c1ccc(F)cc1)C1CCOc2ccccc21 (stereo not drawn),48.5%
23,COCCCN1C(=O)CC[C@H]2CN(c3ccnc4ccccc34)CC[C@H]21,63.9%

row,SMILES,INHIBITION
1,Cc1ccc(OCC2CCCN(Cc3ccc(CO)o3)C2)cc1 (stereo not drawn),22.3%
2,O=C1CC(C(=O)NCCN2CCOC2=O)c2cc(F)ccc2N1 (stereo not drawn),36.4%
3,Cc1nc(N2CCN(C(=O)CC3CCCC3)CC2)c2cnn(C)c2n1,0.0944%
4,COC[C@@]12CCC[C@@H]1CN(C(=O)COc1ccccc1OC)C2,19.5%
5,COc1ccc(C(NC(=O)NCc2nnc3n2CCC3)C2CC2)cc1 (stereo not drawn),50.4%
6,CN(C)C(=O)CN1CCCC(c2cncc(-c3cccc(Cl)c3)n2)C1 (stereo not drawn),35.2%
7,Cc1cc(OCC(=O)NCc2ccc(F)cc2)nnc1C,-3.08%
8,CCC(CC)C(=O)NCc1cn2cc(Br)ccc2n1,50%
9,CO[C@@H]1CCN(S(=O)(=O)c2cn(C)cn2)[C@H]1Cc1cnn(C)c1,49.1%
10,Cc1ccc(-n2ncc(C(=O)NCC3CCS(=O)(=O)C3)c2C)cc1 (stereo not drawn),-24.2%
11,O=C(CCN1CCOC1=O)Nc1cnn(-c2ccccc2Cl)c1,13.3%
12,Cn1ncnc1CNc1ccc2c(c1)N(C(=O)OC(C)(C)C)CCC2,52.4%
13,NC(=O)c1cc(C2CCCN(CCOc3cccc(F)c3)C2)n[nH]1 (stereo not drawn),43.48%
14,O=C(NCCc1cccs1)[C@]12COC[C@H]1CN(Cc1ccncc1)C2,54.8%
15,O=C(Cc1cccs1)NS(=O)(=O)c1cccc2cnccc12,36.3%
16,O=C(c1ccccc1)N1CCO[C@@H]2CN(Cc3ccc[nH]3)C[C@@H]2C1,35.8%
17,c1ccc(N2CC[C@@H]3CN(Cc4ccncc4)CCO[C@@H]3C2)cc1,65.1%
18,O=C(C1CCC1)N1C[C@H]2CC[C@@H](C1)N(S(=O)(=O)c1cccnc1)C2,-70.7%
19,CCCNC(=O)C1CCN(CC(O)c2ccccc2C(F)(F)F)CC1 (stereo not drawn),-4.12%
20,CC=C(C)C(=O)NS(=O)(=O)c1ccc(C(F)(F)F)cn1,13.8%
21,Cc1cccc(C(=O)N2CCCC(c3noc(C)n3)C2)n1 (stereo not drawn),4.71%
22,CCC/C=C/c1ccc(CN2CCN(C)CC2)cn1,-13.2%
